Test results taken from PubChem BioAssay (Tox21).
Where “and” joins values, the source holds several entries; their conditions need not be identical. Identical values can stand only once. Results filed as inconclusive are left out. Some structures have more than one record in an assay (separate samples or runs), and their calls can disagree. Calls of active or inactive are those of the source. Unless noted, the call rests on the fitted dose curve; in most records, active means well fitted curve in the direction sought with a large enough effect in the repeat runs; inconclusive means weak or mixed curves; inactive means no such curve, though single readings can be large; an effect the other way counts as inactive or inconclusive.

Assays:
[1] = target: Thyrotropin receptor (Homo sapiens) (UniProt P16473); experiment: qHTS assay to identify small molecule agonists of the thyroid stimulating hormone receptor (TSHR) signaling pathway (AID 1224843; calls by dose curve; further: nearly all actives have a fitted effect of over 45% in size)
How it was run: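 Agonist-mode screen: TSHR HEK293 cells received test chemicals for half an hour at room temperature, then HTRF cAMP detection reagents for one hour prior to fluorescence measurement. Each chemical ran as a 15-concentration series, triplicated.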

[2] = qHTS assay to identify small molecule agonists of the hypoxia (HIF-1) signaling pathway - cell viability counter screen (AID 1224844; calls by dose curve; further: nearly all actives have a fitted effect of over 50% in size; further: potency means the concentration at half of the fitted maximal effect)
How it was run: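 HRE-bla ME-180; 0.5% dFBS; cpd 17 h, 37C, 5% CO2; CellTiter-Glo lum., 30 min RT, post-FRET read, same wells.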

[3] = qHTS assay to identify small molecule agonists of the hypoxia (HIF-1) signaling pathway (AID 1224846; active means well fitted activation curve with a large enough effect in the signal ratio in the repeat runs, not every such curve was filed as active; the % refers to the signal ratio)
How it was run: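 Reporter induction in HRE-bla ME-180 cells is taken as agonism: cells sit 5 hrs after plating, receive compounds or DMSO only, incubate 17 hrs at 37C under 5% CO2, and are loaded with CCF4-AM for beta-lactamase FRET measurement.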

[4] = qHTS assay to identify small molecule agonists of H2AX - cell viability counter screen (AID 1224847; calls by dose curve; further: nearly all actives have a fitted effect of over 30% in size; further: potency means the concentration at half of the fitted maximal effect)
How it was run: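 Wild-type CHO-K1 cells (10% FBS medium) were plated overnight at 37C, exposed to compounds at 15 concentrations for 3 hr at 37C (0.76% DMSO final), and viability was read as CellTiter-Glo luminescence after 30 min at room temperature.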

[5] = qHTS RealTime-Glo MT Cell Viability Assay in HepG2 cells - 24 hour (AID 1224867); further: nearly all actives have a fitted effect of over 50% in size; further: potency means the concentration at half of the fitted maximal effect
How it was run: (§1)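 Real-time, nonlytic viability: 600 HepG2 cells/well mixed with NanoLuc enzyme plus prosubstrate; 5 h settle, compound (DMSO) added by pintool; luminescence monitored over 40 h at 37 C.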

[6] = qHTS RealTime-Glo MT Cell Viability Assay in HEK293 cells - 32 hour (AID 1224868); further: nearly all actives have a fitted effect of over 50% in size; further: potency means the concentration at half of the fitted maximal effect
How it was run: (§2)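 Cells + reagent dispensed (600 cells/well, HEK293) → 5 h at 37 C/5% CO2 → 23 nL compound in DMSO pinned → 40 h at 37 C → luminescence read at 0, 8, 16, 24, 32, 40 h.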

[7] = A CellTox Green Cytotoxicity Assay to monitor cytotoxicity in HEK293 cells - 0 hour (AID 1224869); further: nearly all actives have a fitted effect of over 50% in size
How it was run: (§3)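 Tox21 screen in HEK293: membrane-impermeant cyanine dye fluoresces on binding dead-cell DNA; compound pinned 5 h post-seeding, plates held at 37 C, signal read repeatedly through 40 h.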

[8] = qHTS RealTime-Glo MT Cell Viability Assay in HepG2 cells - 40 hour (AID 1224870); further: nearly all actives have a fitted effect of over 50% in size; further: potency means the concentration at half of the fitted maximal effect
How it was run: (§4)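 HepG2 cells (600/well) mixed with RealTime-Glo MT reagent, settled 5 h at 37 C/5% CO2 before compound addition. Nonlytic NanoLuc luminescence from viable-cell prosubstrate reduction read repeatedly during 40 h treatment at 37 C.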

[9] = A CellTox Green Cytotoxicity Assay to monitor cytotoxicity in HEK293 cells - 40 hour (AID 1224871); further: nearly all actives have a fitted effect of over 45% in size; further: potency means the concentration at half of the fitted maximal effect
How it was run: as §3

[10] = qHTS RealTime-Glo MT Cell Viability Assay in HEK293 cells - 16 hour (AID 1224872); further: nearly all actives have a fitted effect of over 50% in size; further: potency means the concentration at half of the fitted maximal effect
How it was run: as §2

[11] = qHTS RealTime-Glo MT Cell Viability Assay in HepG2 cells - 8 hour (AID 1224873); further: nearly all actives have a fitted effect of over 55% in size
How it was run: as §4

[12] = qHTS RealTime-Glo MT Cell Viability Assay in HEK293 cells - 40 hour (AID 1224874); details: RealTime-Glo luminescence; max response: stronger effect = lower value; further: nearly all actives have a fitted effect of over 50% in size; further: potency means the concentration at half of the fitted maximal effect
How it was run: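 HEK293 + NanoLuc + prosubstrate, 600 cells/well; 5 h, 37 C/5% CO2; compound 23 nL in DMSO by pintool; 37 C; luminescence read at 0, 8, 16, 24, 32 and 40 h time points.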

[13] = A CellTox Green Cytotoxicity Assay to monitor cytotoxicity in HepG2 cells - 16 hour (AID 1224876); further: nearly all actives have a fitted effect of over 45% in size; further: potency means the concentration at half of the fitted maximal effect
How it was run: (§5)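 Measurements at 0, 8, 16, 24, 32 and 40 h of treatment captured CellTox Green fluorescence in HepG2 cells that had been co-plated with reagent and preincubated 5 h at 37 C/5% CO2.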

[14] = qHTS RealTime-Glo MT Cell Viability Assay in HepG2 cells - 32 hour (AID 1224877); further: nearly all actives have a fitted effect of over 55% in size; further: potency means the concentration at half of the fitted maximal effect
How it was run: as §1

[15] = A CellTox Green Cytotoxicity Assay to monitor cytotoxicity in HepG2 cells - 24 hour (AID 1224878); further: nearly all actives have a fitted effect of over 45% in size; further: potency means the concentration at half of the fitted maximal effect
How it was run: as §5

[16] = A CellTox Green Cytotoxicity Assay to monitor cytotoxicity in HepG2 cells - 40 hour (AID 1224879); further: nearly all actives have a fitted effect of over 40% in size; further: potency means the concentration at half of the fitted maximal effect
How it was run: as §5

[17] = qHTS assay to identify small molecule agonists of the estrogen related receptor (ERR) signaling pathway from Tox21 library (AID 1224849; calls by dose curve; further: nearly all actives have a fitted effect of over 15% in size); details: ERR reporter cell line, ONE-Glo luciferase, 18 h; at 92.4 µM (top of the series) unless noted
How it was run: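 Tox21 compounds tested for ERR agonism in an NTP reporter cell line: 18 h treatment at 37 C, then ONE-Glo luminescence.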

[18] = A CellTox Green Cytotoxicity Assay to monitor cytotoxicity in HEK293 cells - 24 hour (AID 1224875); further: nearly all actives have a fitted effect of over 45% in size
How it was run: as §3

[19] = qHTS assay to identify small molecule antagonists of the estrogen related receptor (ERR) signaling pathway from Tox21 library (AID 1224848); further: nearly all actives have a fitted effect of over 50% in size; further: potency means the concentration at half of the fitted maximal effect
How it was run: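 Quantitative high-throughput format: ERR reporter cells (2,000/well) pre-incubated 6 h, treated 18 h at 37 C with compounds in DMSO alongside positive and negative controls, then read by ONE-Glo luminescence.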

[20] = qHTS assay to identify small molecule agonists of H2AX (AID 1224845; active means well fitted activation curve with a large enough effect in the signal ratio in the repeat runs, not every such curve was filed as active; the % refers to the signal ratio)
How it was run: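 Wild-type CHO-K1 cells, plated overnight, exposed 3hr at 37C to 15 concentrations (0.76% DMSO final). Lysed, then HTRF anti-pH2AX (S139) cryptate and anti-H2AX-d2 antibodies, 24 hr room temperature; 665/620 nm emission read.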
On the % scale 0 is the no-effect control and ±100 the full control effect.

Chain of Thyrotropin receptor (Homo sapiens) (P16473 whole entry, looked up): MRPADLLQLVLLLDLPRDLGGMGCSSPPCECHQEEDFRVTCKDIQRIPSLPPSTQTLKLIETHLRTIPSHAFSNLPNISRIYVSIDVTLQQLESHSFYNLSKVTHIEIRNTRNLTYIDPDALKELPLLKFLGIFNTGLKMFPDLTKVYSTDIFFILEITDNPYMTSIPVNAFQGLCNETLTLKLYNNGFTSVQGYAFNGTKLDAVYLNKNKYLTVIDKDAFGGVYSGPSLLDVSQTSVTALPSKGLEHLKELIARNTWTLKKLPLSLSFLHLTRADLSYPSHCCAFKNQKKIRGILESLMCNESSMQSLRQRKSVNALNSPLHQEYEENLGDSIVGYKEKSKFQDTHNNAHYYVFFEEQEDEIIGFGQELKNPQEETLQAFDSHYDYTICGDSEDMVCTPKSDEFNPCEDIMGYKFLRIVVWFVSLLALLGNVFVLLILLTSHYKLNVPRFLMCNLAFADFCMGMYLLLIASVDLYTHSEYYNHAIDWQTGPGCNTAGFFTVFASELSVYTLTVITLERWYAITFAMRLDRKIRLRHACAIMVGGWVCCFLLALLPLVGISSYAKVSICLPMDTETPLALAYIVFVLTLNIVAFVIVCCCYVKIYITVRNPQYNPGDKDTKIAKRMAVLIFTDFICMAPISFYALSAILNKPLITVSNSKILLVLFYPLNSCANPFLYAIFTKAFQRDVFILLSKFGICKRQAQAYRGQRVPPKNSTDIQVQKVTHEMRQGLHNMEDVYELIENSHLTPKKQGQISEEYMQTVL

OCC1CC=CCC1 (stereo unspecified)
inactive: Potency [1] | Potency [2] | outcome [3] | Potency [4] | Potency [5] | Potency [6] | Potency [7] | Potency [8] | Potency [9] | Potency [10] | Potency [11] | max response [12] -1.94% | Potency [13] | Potency [14] | Potency [15] | Potency [16]

CCN(Cc1cccc(S(=O)(=O)O)c1)c1ccc(C(=C2C=CC(=[N+](CC)Cc3cccc(S(=O)(=O)[O-])c3)C=C2)c2ccccc2)cc1
inactive: Potency [1] | Potency [2] | outcome [3] | activity change, positive = activation [17] 1.85% [at 42.5 µM] | Potency [6] | Potency [7] | Potency [8] | Potency [9] | Potency [10] | Potency [11] | max response [12] 3.22% | Potency [18] | Potency [13] | Potency [15] | Potency [16]

CC(C)c1nnc2ccc(-c3ocnc3-c3cc(F)ccc3F)cn12
inactive: Potency [1] | Potency [2] | outcome [3] | activity change, positive = activation [17] -31.4% | Potency [5] | Potency [7] | Potency [8] | Potency [11] | Potency [13] | Potency [14] | Potency [15] | Potency [16]
active: Potency [6] 21.9 µM | Potency [10] 17.4 µM | Potency [12] 19.5 µM

Cc1cc(S(=O)(=O)O)ccc1N=Nc1c(O)ccc2ccccc12
inactive: Potency [1] | Potency [2] | outcome [3] | Potency [19] | Potency [5] | Potency [6] | Potency [7] | Potency [8] | Potency [9] | Potency [10] | max response [12] -12.7% | Potency [18] | Potency [13] | Potency [15] | Potency [16]

Cc1nccn1-c1ccc(Sc2cccc(C3(C(N)=O)CCOCC3)c2)cc1
active: Potency [6] 1.38 µM | Potency [10] 1.38 µM | Potency [12] 1.23 µM
inactive: Potency [1] | Potency [2] | outcome [3] | Potency [7] | Potency [8] | Potency [9] | Potency [11] | Potency [18] | Potency [13] | Potency [15]

O=C(CS)OCCOC(=O)CS
inactive: Potency [1] | Potency [20] | outcome [3] | Potency [4] | activity change, positive = activation [17] -27.9% | Potency [5] | Potency [6] | Potency [7] | Potency [8] | Potency [9] | Potency [10] | Potency [11] | max response [12] 0.141% | Potency [18] | Potency [13] | Potency [15] | Potency [16]

COc1cc2ncnc(Nc3ccc(F)c(Cl)c3)c2cc1OCCCN1CCOCC1
active: Potency [4] 55.2 µM | Potency [19] 13.3 µM | Potency [6] 9.52 µM | Potency [8] 26.8 µM | Potency [10] 9.52 µM | Potency [12] 10.7 µM | Potency [13] 23.9 µM | Potency [14] 23.9 µM | Potency [15] 23.9 µM | Potency [16] 23.9 µM
inactive: Potency [1] | Potency [20] | outcome [3] | activity change, positive = activation [17] -47.8% [at 42.5 µM] | Potency [7]

CCCCCCCCCCCC(=O)[O][Sn]([CH2]CCC)([CH2]CCC)[O]C(=O)CCCCCCCCCCC
active: Potency [5] 19 µM | Potency [6] 7.56 µM | Potency [8] 19 µM | Potency [9] 6.74 µM | Potency [12] 7.56 µM | Potency [14] 19 µM | Potency [15] 19 µM | Potency [16] 16.9 µM
inactive: Potency [1] | Potency [2] | activity change, positive = activation [17] -11.3% [at 42.5 µM] | Potency [7] | Potency [11] | Potency [18] | Potency [13]

Cc1oncc1C(=O)Nc1ccc(C(F)(F)F)cc1
inactive: Potency [1] | Potency [2] | Potency [4] | Potency [5] | Potency [6] | Potency [7] | Potency [8] | Potency [9] | Potency [10] | Potency [11] | max response [12] 8.36% and -3.36% | Potency [13] | Potency [14] | Potency [15]
54.9 µM (active) and inactive: Potency [16]

O=C1OCCN1/N=C/c1ccc([N+](=O)[O-])o1
inactive: Potency [1] | Potency [2] | outcome [3] | Potency [5] | Potency [6] | Potency [7] | Potency [8] | Potency [9] | Potency [10] | max response [12] 2.01% | Potency [18] | Potency [13] | Potency [15] | Potency [16]

COc1ccc([C@@H]2Sc3ccccc3NC(=O)[C@@H]2O)cc1
inactive: Potency [1] | Potency [2] | outcome [3] | Potency [4] | Potency [5] | Potency [7] | Potency [8] | Potency [9] | Potency [10] | Potency [11] | Potency [18] | Potency [13] | Potency [14] | Potency [15]

O=C(OCCOCCO)c1ccccc1Nc1cccc(C(F)(F)F)c1
inactive: Potency [1] | Potency [2] | outcome [3] | Potency [5] | Potency [7] | Potency [8] | Potency [10] | Potency [11] | Potency [14]
active: Potency [9] 2.39 µM

CNC(=S)NC
active: Potency [2] 11 µM | Potency [16] 54.9 µM
inactive: Potency [1] | Potency [4] | Potency [5] | Potency [6] | Potency [7] | Potency [8] | Potency [9] | Potency [10] | Potency [11] | Potency [18] | Potency [13] | Potency [14] | Potency [15]

CCCCCCCCSCCO
active: Potency [15] 43.6 µM | Potency [16] 43.6 µM
inactive: Potency [1] | Potency [2] | outcome [3] | Potency [19] | Potency [5] | Potency [6] | Potency [7] | Potency [8] | Potency [9] | Potency [10] | Potency [11] | max response [12] 0.336% | Potency [18] | Potency [13] | Potency [14]

Cn1c(=O)c2c(ncn2CC(=O)O)n(C)c1=O
inactive: Potency [1] | Potency [2] | outcome [3] | Potency [4] | Potency [6] | Potency [7] | Potency [8] | Potency [9] | Potency [10] | Potency [11] | max response [12] 1.42% | Potency [13] | Potency [14] | Potency [15] | Potency [16]
